Experimental data reported in PubChem BioAssay (NCI).
This is part of a sample that, as a whole, favours compounds with a hit. Of some 79,000 tested, about 15% had one in any assay. A number with no mark means an inactive call. The source made the active and inactive calls. Cut-off read from the data, not from the text of the source: active = growth inhibition above about 70%; inactive = the rest.

Assays:
[1] = NCI Yeast Anticancer Drug Screen. Data for the rad50 strain (AID 155);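 note: 0% = growth of vehicle-only cultures of the same strain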; settings: S. cerevisiae rad50 strain growth inhibition, stronger effect = higher value
Summary of the method: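 Vehicle-treated cultures provide the reference for the growth inhibition reported for compound-exposed, repair-deficient yeast.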

[2] = NCI Yeast Anticancer Drug Screen. Data for the mec2-1 strain (AID 157); settings: S. cerevisiae mec2-1 strain, stronger effect = higher value
Summary of the method: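 Mutant yeast (mec2-1) grown with compound; growth inhibition relative to vehicle control reported.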

[3] = NCI Yeast Anticancer Drug Screen. Data for the sgs1 mgt1 strain (AID 161);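 note: 0% = growth of cultures given vehicle only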; settings: S. cerevisiae sgs1 mgt1 strain, stronger effect = higher value
Summary of the method: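 Compounds are added to genetically altered yeast, and growth is compared with cultures given vehicle alone to give percent inhibition.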

[4] = NCI Yeast Anticancer Drug Screen. Data for the cln2 rad14 strain (AID 165);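 note: 0% = growth equal to vehicle treated cultures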; settings: S. cerevisiae cln2 rad14 strain, stronger effect = higher value
Summary of the method: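 Readout is yeast growth inhibition versus vehicle-treated controls, using a strain with cln2 and rad14 alterations exposed to compound.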

[5] = NCI Yeast Anticancer Drug Screen. Data for the bub3 strain (AID 167); settings: S. cerevisiae bub3 mutant strain, stronger effect = higher value
Summary of the method: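 Mutant yeast screening strain plus compound; vehicle-treated cultures serve as the 0% inhibition reference.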

[6] = NCI Yeast Anticancer Drug Screen. Data for the mlh1 rad18 strain (AID 175); settings: S. cerevisiae mlh1 rad18 strain growth inhibition, stronger effect = higher value
Summary of the method: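 Genetically defined yeast (DNA repair-deficient) exposed to compounds; growth inhibition determined relative to vehicle.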

[7] = at 5.0 µM (retest, dose inferred, filed as 0.5)
[8] = at 50.0 µM (retest, dose inferred, filed as 5.0)

SMILES | growth inhibition [1, 7] | growth inhibition [1, 8] | growth inhibition ([1]; at 50.0 µM) | growth inhibition [2, 7] | growth inhibition [2, 8] | growth inhibition ([2]; at 50.0 µM) | growth inhibition [3, 7] | growth inhibition [3, 8] | growth inhibition ([3]; at 50.0 µM) | growth inhibition [4, 7] | growth inhibition [4, 8] | growth inhibition ([4]; at 50.0 µM) | growth inhibition [5, 7] | growth inhibition [5, 8] | growth inhibition ([5]; at 50.0 µM) | growth inhibition [6, 7] | growth inhibition [6, 8] | growth inhibition ([6]; at 50.0 µM)
OC(CBr)c1c(Br)ccc2ccccc12 (stereo not drawn) | 3% | 65% | 53.6% | -6% | 82% (active) | 5.75% | 3% | 77% (active) | 48% | -3% | 65% | 32.9% | -1% | 77% (active) | 20.4% | 20% | 90% (active) | 74.7% (active)
COc1cnc2cc3c4c(cccc4c2c1)NC3=O | 87% (active) | 91% (active) | 80% (active) | 51% | 89% (active) | 82.2% (active) | 55% | 92% (active) | 79.7% (active) | 43% | 83% (active) | 75% (active) | 51% | 87% (active) | 80.8% (active) |  |  | 
CC(=O)Oc1ccc2ccccc2c1CN(Cc1c(OC(C)=O)ccc2ccccc12)C(C)=O | 9% | 64% | 88.8% (active) | 9% | 53% | 72.8% (active) | 4% | 84% (active) | 89.6% (active) | 3% | 88% (active) | 93.8% (active) | 3% | 80% (active) | 93.8% (active) |  |  | 
NS(=O)(=O)c1ccc(NC(=O)Cc2nc3ccccc3s2)cc1 | 36% | 99% (active) | 91% (active) | 40% | 99% (active) | 91% (active) | 54% | 100% (active) | 93.2% (active) | 31% | 94% (active) | 90.7% (active) | 49% | 99% (active) | 92% (active) | 65% | 99% (active) | 91.2% (active)
COC(=O)c1cc(=O)n(-c2ccccc2C(F)(F)F)c(SC)n1 | 24% | 91% (active) | 99.2% (active) | 14% | 92% (active) | 99.5% (active) | 43% | 94% (active) | 99.5% (active) | 14% | 87% (active) | 96.8% (active) | 7% | 89% (active) | 99.5% (active) |  |  | 
CN(C)C(=S)S(=O)(=O)CCCCS(=O)(=O)C(=S)N(C)C | -1% | 3% | 86.3% (active) | 3% | 8% | 32.1% | 2% | 11% | 92.3% (active) | -6% | -1% | 9% | -2% | 0% | 20.9% |  |  | 
O=C(NNc1ccccc1)c1cccc([N+](=O)[O-])c1 | 23% | 98% (active) | 98.2% (active) | 31% | 99% (active) | 98.5% (active) | 39% | 99% (active) | 98.8% (active) | 28% | 98% (active) | 93.7% (active) | 29% | 99% (active) | 99.4% (active) | 29% | 98% (active) | 98.8% (active)
Cc1c2cnccc2c(C)c2c1c1ccccc1n2Cc1ccccc1 | 3% | 98% (active) | 89% (active) | -2% | 75% (active) | 25.5% | -2% | 94% (active) | 48.8% | -1% | 91% (active) | 28.4% | -3% | 93% (active) | 59.5% | -8% | 97% (active) | 62.7%
CC1(C)COC(c2cccc(C(O)c3ccc(Cl)cc3)c2)=N1 (stereo not drawn) | 40% | 99% (active) | 47% | -19% | 99% (active) | 68% | -23% | 99% (active) | 72.5% (active) | -2% | 99% (active) | 40.5% | -21% | 99% (active) | 52.5% | 26% | 99% (active) | 54.1%
C/C(=N\NS(=O)(=O)c1ccc(C)cc1)c1cc2ccccc2n1C | 0% | 85% (active) | 74.9% (active) | -24% | 65% | 44.2% | -17% | 82% (active) | 63.2% | -5% | 92% (active) | 78.5% (active) | 31% | 93% (active) | 60.7% | 3% | 86% (active) | 65.2%
CCCCC1(C(O)CC)Sc2ccccc2N1C (stereo not drawn) | -7% | 24% | 31.8% | 2% | 82% (active) | 41.5% | -2% | 83% (active) | 50.6% | 1% | 36% | 65.9% | -14% | 67% | 61.6% |  |  | 
